We go through six compounds from ChEMBL document CHEMBL1961873, “Compounds: GSK PKIS; Assays: Nanosyn kinase panel” (2012).

Usually inhibition stands for the drop in the measured response relative to a control, in per cent.

The target in test [1] is Serine/threonine-protein kinase MRCK alpha (Homo sapiens) (UniProt Q5VT25). Conditions: at 0.1 µM.
For test [2] the target is unchanged. Conditions: at 1 µM.
Test [3] addresses Serine/threonine-protein kinase MRCK beta (Homo sapiens) (UniProt Q9Y5S2). Conditions: at 0.1 µM.
Test [4] shares this target. Conditions: at 1 µM.
In test [5] the target is Ribosomal protein S6 kinase alpha-5 (Homo sapiens) (UniProt O75582). Conditions: at 0.1 µM.
The target is the same in test [6]. Conditions: at 1 µM.
The target of test [7] is Ribosomal protein S6 kinase alpha-4 (Homo sapiens) (UniProt O75676). Conditions: at 0.1 µM.
Test [8] has the same target. Conditions: at 1 µM.
The target in test [9] is Ribosomal protein S6 kinase beta-1 (Homo sapiens) (UniProt P23443). Conditions: at 0.1 µM.
The target is the same in test [10]. Conditions: at 1 µM.
Test [11] concerns the target T1, 3-phosphoinositide-dependent protein kinase 1 (Homo sapiens) (UniProt O15530).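 Also: values are mean inhibition of PDK1.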
T1 sequence (whole entry): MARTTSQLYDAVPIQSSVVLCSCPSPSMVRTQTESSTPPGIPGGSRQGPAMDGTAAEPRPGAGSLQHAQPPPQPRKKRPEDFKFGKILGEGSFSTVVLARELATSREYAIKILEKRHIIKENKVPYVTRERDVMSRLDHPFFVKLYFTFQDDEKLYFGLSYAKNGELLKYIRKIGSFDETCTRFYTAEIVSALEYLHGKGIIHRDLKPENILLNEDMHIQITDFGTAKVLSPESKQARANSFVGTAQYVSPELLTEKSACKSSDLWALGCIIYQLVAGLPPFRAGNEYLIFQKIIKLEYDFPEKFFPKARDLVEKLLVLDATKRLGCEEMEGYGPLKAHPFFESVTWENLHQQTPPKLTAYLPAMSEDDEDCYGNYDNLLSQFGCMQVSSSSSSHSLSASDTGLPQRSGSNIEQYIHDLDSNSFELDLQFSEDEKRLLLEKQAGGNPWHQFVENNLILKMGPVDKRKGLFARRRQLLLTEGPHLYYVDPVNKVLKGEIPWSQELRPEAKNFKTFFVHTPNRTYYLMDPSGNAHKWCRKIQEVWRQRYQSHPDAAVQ
Conditions: at 0.1 µM.

The target in test [12] is cAMP-dependent protein kinase catalytic subunit alpha (Homo sapiens) (UniProt P17612). Conditions: at 0.1 µM.
The target is the same in test [13]. Conditions: at 1 µM.
The target in test [14] is Protein kinase C alpha type (Homo sapiens) (UniProt P17252). Conditions: at 0.1 µM.
For test [15] the target is unchanged. Conditions: at 1 µM.
Test [16] has as its target Protein kinase C beta type (Homo sapiens) (UniProt P05771). Conditions: at 0.1 µM.
The target is the same in test [17]. Conditions: at 1 µM.
The target of test [18] is Protein kinase C eta type (Homo sapiens) (UniProt P24723). Conditions: at 0.1 µM.
Test [19] shares this target. Conditions: at 1 µM.
For test [20], the target named is Protein kinase C gamma type (Homo sapiens) (UniProt P05129). Conditions: at 0.1 µM.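 Also: values are mean percent inhibition of PKC gamma.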

The structures appear in SMILES notation.

Protein kinase C beta type (Homo sapiens), sequence (P05771 2-671 limits assumed): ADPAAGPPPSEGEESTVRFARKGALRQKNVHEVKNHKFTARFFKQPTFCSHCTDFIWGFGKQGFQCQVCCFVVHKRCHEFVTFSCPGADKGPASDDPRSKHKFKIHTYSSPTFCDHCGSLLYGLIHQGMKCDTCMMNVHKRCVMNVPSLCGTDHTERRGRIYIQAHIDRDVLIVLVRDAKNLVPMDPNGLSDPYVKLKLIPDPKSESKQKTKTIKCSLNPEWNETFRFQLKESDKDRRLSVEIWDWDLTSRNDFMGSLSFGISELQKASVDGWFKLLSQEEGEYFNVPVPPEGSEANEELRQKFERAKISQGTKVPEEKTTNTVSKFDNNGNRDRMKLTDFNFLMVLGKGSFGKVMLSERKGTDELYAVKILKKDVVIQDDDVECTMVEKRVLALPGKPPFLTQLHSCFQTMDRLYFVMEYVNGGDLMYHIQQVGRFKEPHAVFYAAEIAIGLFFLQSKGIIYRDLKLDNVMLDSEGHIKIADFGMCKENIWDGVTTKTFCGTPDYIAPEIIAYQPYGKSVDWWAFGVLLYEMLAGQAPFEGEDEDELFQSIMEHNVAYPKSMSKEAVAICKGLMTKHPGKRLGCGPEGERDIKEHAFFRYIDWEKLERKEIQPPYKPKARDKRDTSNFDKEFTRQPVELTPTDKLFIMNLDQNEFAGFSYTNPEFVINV
Serine/threonine-protein kinase MRCK beta (Homo sapiens), sequence (Q9Y5S2 whole entry): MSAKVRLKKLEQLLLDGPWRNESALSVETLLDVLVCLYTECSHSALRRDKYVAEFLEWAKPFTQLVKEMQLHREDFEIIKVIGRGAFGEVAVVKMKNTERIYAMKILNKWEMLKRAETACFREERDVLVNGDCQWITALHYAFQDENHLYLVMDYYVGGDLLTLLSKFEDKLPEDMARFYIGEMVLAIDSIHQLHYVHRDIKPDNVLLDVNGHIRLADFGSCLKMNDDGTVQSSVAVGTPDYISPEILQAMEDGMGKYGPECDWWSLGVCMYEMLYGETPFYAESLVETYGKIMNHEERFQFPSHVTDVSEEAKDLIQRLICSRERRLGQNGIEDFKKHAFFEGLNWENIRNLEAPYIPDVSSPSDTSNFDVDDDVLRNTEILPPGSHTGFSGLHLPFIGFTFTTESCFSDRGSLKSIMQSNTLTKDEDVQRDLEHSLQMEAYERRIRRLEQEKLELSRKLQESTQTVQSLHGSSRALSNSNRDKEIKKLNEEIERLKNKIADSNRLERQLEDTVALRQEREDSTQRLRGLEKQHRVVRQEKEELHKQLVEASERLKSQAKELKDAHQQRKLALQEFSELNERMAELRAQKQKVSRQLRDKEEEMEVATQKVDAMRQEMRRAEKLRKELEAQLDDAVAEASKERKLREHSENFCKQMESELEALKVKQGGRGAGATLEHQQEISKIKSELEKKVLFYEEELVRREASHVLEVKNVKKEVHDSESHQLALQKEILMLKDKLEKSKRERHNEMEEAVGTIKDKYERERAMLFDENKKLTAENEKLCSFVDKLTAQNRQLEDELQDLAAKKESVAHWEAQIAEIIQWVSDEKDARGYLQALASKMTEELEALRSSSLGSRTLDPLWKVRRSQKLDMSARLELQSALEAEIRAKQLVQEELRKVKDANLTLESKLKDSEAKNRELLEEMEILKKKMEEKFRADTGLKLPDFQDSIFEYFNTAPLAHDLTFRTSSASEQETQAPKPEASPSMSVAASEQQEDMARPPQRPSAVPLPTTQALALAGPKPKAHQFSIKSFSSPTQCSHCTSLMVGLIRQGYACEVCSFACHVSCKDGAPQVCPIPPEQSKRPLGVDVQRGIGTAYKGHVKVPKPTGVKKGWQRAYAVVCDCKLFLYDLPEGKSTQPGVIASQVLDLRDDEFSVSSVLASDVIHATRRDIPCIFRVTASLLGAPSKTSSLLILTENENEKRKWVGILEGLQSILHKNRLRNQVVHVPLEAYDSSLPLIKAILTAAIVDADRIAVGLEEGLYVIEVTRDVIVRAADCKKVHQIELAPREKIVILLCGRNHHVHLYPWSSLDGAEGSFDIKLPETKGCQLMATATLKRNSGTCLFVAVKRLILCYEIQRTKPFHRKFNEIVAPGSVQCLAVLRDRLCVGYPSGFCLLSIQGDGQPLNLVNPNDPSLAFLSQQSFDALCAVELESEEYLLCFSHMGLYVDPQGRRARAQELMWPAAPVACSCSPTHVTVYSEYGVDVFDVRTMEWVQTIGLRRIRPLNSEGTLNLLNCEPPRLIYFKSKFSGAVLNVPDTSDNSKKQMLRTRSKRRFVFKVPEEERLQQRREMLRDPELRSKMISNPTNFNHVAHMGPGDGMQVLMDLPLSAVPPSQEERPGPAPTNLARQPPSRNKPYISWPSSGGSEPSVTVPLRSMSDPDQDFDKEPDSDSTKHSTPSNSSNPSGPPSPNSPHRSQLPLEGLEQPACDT
Serine/threonine-protein kinase MRCK alpha (Homo sapiens), sequence (Q5VT25 whole entry): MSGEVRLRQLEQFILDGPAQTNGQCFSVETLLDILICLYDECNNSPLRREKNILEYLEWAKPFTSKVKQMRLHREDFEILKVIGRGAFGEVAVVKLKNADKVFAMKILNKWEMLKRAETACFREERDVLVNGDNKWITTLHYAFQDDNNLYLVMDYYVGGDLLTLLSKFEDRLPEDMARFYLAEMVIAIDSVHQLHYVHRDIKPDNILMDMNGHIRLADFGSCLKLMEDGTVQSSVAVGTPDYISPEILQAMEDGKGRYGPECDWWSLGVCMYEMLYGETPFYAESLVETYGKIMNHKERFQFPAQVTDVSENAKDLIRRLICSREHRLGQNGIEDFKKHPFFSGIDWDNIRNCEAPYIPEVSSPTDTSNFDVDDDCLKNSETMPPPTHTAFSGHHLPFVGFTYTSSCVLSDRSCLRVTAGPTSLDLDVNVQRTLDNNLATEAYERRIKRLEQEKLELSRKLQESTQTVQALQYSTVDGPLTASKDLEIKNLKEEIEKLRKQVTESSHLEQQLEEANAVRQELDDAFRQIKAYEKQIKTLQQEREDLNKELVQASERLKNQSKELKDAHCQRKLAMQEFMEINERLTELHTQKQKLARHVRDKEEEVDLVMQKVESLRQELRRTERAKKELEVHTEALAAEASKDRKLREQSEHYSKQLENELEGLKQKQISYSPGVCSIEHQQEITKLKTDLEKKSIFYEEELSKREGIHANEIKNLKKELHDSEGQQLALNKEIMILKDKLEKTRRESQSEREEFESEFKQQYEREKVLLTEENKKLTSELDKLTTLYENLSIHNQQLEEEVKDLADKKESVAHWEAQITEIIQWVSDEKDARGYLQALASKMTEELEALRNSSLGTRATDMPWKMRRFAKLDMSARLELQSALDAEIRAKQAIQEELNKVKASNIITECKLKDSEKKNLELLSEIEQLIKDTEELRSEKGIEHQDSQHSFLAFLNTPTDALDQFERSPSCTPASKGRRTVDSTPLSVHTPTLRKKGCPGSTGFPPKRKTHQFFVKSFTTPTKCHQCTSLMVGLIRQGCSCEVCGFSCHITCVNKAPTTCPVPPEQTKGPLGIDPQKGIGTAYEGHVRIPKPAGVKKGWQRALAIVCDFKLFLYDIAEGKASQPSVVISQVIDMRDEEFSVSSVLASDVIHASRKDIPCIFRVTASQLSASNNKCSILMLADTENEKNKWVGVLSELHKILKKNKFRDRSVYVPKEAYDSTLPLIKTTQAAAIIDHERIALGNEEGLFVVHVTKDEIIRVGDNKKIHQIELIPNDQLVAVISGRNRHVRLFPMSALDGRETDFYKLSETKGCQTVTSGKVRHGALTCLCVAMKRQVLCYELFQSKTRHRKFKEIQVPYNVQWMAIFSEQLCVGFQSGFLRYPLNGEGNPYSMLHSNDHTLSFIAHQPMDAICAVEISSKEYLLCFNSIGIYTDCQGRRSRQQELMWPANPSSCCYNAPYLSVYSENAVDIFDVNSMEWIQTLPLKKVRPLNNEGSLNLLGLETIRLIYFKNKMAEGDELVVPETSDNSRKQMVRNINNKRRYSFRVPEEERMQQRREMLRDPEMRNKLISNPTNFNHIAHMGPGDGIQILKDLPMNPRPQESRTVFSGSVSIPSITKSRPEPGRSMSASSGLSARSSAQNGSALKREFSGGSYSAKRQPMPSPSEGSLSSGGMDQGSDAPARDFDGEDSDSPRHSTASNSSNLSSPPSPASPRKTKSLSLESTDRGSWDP

`COC(=O)c1sc(-n2cnc3cc(OC)c(OC)cc32)cc1OCc1ccccc1C(F)(F)F`: the inhibition was -0.56% in test [1]; -2.93% in [2]; -0.49% in [3]; -0.87% in test [4]; 3.01% in test [5]; 1.81% in test [6]. The inhibition in [7] stood at 0.54%; in test [8] it was 3.06%; in test [9], 2.41%; in test [10], 7.02%; in [11], 1.42%; in test [12] it was 1.59%. The inhibition in test [13] was 0.74%; in test [14], 0.62%; in test [15], 1.49%; in test [16] it was -0.94%; in [17], 0.17%; in [18], 2.15%. Further, the inhibition in test [19] stood at 0.99%; in [20], 3.39%.

For the compound `CNC(=O)c1cc(-c2ccc(F)cc2)cc(-c2ccc(S(=O)(=O)N3CCCC3)cc2)c1N`, the inhibition in test [1] is 1.92%; in [2] it was 0.6%; in [3] it was -1.06%; in test [4], -0.2%; in test [5] it was 9.11%; in test [6] it was 8.3%. The inhibition is 1.23% in [7]; 1.99% in test [8]; 0.63% in test [9]; 1.47% in test [10]; 1.46% in test [11]; 0.9% in [12]. Moreover, the inhibition in test [13] was 0.32%; in test [14], 0.46%; in [15] it was 1.02%; in test [16], -0.39%; in test [17], 0.24%; in [18], 3.68%. Besides, the results for the inhibition in test [19] and in test [20] were 1.41% and 2.34%, respectively.

On to `CN1CCC(n2cnc(-c3ccc(F)cc3)c2-c2ccnc(N)n2)CC1`, for which the inhibition is 1.47% in test [1]; 1.4% in test [2]; -1.13% in [3]; 1.3% in [4]; 0.55% in test [5]; 2.23% in test [6]. Besides, the inhibition is 0.42% in [7]; 3.67% in [8]; -0.73% in test [9]; 1.36% in test [10]; 3.73% in [11]; 3.06% in test [12]. In addition, the inhibition came to 7.95% in test [13]; 1.23% in test [14]; 10.6% in test [15]; 0.83% in test [16]; 7.02% in test [17]; 3.71% in test [18]. Besides, the inhibition worked out at 4.79% in [19] and 0.37% in [20].

On to `c1ccc(COc2ccc(Nc3ncnc4ccc(-c5ccco5)cc34)cc2)cc1`, for which the inhibition in test [1] was -3.21%; in [2], -2.24%; in test [3], 0.9%; in [4], -0.9%; in test [5], 0.07%; in test [6] it was -1.17%. For the same compound, the inhibition stood at 2.09% in [7]; 1.67% in [8]; 0.5% in [9]; 0.07% in [10]; 0.07% in test [11]; 1.25% in [12]. The inhibition in [13] was 1.55%; in test [14], -0.04%; in [15], 0.05%; in [16] it was -0.86%; in [17] it was -0.3%; in [18], 0.37%. For the same compound, the inhibition in [19] was 0.45%; in [20], 0.73%.

For the compound `CNC(=O)c1cccc(C#Cc2cncnc2Nc2ccc(OCc3cccc(F)c3)c(Cl)c2)c1`, the inhibition is -0.5% in test [1]; 1.42% in test [2]; -0.81% in test [3]; -3.2% in test [4]; -0.16% in test [5]; -0.2% in test [6]. For the same compound, the inhibition in test [7] came out at 0.45%; in [8] it was 1.97%; in [9] it was 0.88%; in [10] it was 0.77%; in [11] it was 1%; in test [12] it was 1.13%. Besides, the inhibition was 0.28% in [13]; -0.17% in [14]; 0.64% in [15]; 0.07% in [16]; 1.77% in [17]; 1.23% in test [18]. Moreover, the inhibition in test [19] was -0.12%; in [20] it was 0.99%.

With `[O-][S+]1CCN(Cc2ccc(-c3ccc4ncnc(Nc5ccc(OCc6cccc(F)c6)c(Cl)c5)c4c3)o2)CC1`, the inhibition in test [1] was -1.31%; in test [2], -1.3%; in test [3], -0.28%; in [4], -0.43%; in test [5], 3.5%; in test [6], 3.71%. In addition, the inhibition in test [7] was 3.38%; in [8] it was 4.98%; in test [9] it was 2.86%; in test [10], 3.84%; in test [11], 4.4%; in test [12], 2.27%. Further, the inhibition in test [13] is 3.13%; in test [14], 1.17%; in [15] it was 1.29%; in test [16] it was -0.91%; in test [17], 1.67%; in [18], 2.12%. Moreover, the results for the inhibition in test [19] and in [20] were 4.25% and 3.03%, respectively.
